TDP1 cell noCPT = qHTS for Inhibitors of human tyrosyl-DNA phosphodiesterase 1 (TDP1): qHTS in cells in absence of CPT; AID 686978, 2013; 420,000 compounds, 15% hits; DT40 Tdp1-/- hTDP1 cells, no CPT, ATP luminescence, 48 h; Potency, µM (doses to about 46.2 µM), without a hit: top-dose activity change, negative = growth inhibition, actives largely listed as inhibitors; also: potency is read from the fitted curve at half-maximal effect; nearly all actives have a fitted effect of over 55% in size
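Growth of hTDP1-complemented DT40 Tdp1-knockout cells is measured by ATP luminescence after at least 48 hr compound exposure at 37 °C, with DMSO substituting for the 20 nM CPT used in the parallel screen.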
IL-1B inflam inh = blocks inflammasome-driven IL-1 beta release | THP-1 LPS/ATP IL-1B secretion, AlphaLISA, 16 h; stronger effect = lower value | activity change, % at 57.5 µM | 360,000 compounds, 4.7% hits | AID 743279; in the data active = activity change below about -50%; inconclusive = mostly about -30% to -49%
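Secreted IL-1B measured by AlphaLISA bead assay after 16 h compound exposure of THP-1 cells; compounds (final up to 57.5 uM) added 1 h before LPS (250 ng/mL) and ATP (1.25 mM) stimulation; lower signal means less secretion.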
Gal4-VP16 FLuc = inhibits Gal4-VP16 luciferase reporter, ROR gamma counter-screen. Drosophila S2 Gal4-VP16 UAS-luciferase, luminescence, 20 h. Potency, µM (series often up to 53.6 µM), inactives show top-dose activity, negative = inhibition, most hits filed as inhibitors. 310,000 compounds, 3.5% hits. AID 2546;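 also: Gal4-VP16 expression switched on by copper sulfate through the metallothionein promoter; potency is read from the fitted curve at half-maximal effect; nearly all actives have a fitted effect of over 50% in size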
TDP1 cell CPT = DT40-hTDP1 cell growth loss with CPT; chicken DT40 Tdp1-/-;hTDP1 cells + 20 nM CPT, ATP luminescence, 48 h; Potency, µM (series often up to 46.2 µM), for inactives: at the highest dose activity change, negative = growth inhibition, usual class: inhibitors; 420,000 compounds, 12% hits; AID 686979; also: potency is read from the fitted curve at half-maximal effect; nearly all actives have a fitted effect of over 55% in size
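Chicken DT40 Tdp1-/- cells stably complemented with human TDP1 were seeded at 400 cells/well in medium containing 20 nM camptothecin, exposed to pin-transferred compounds, and grown at 37 °C for at least 48 hr. Viability was read as ATP luminescence.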
LDHA inh = inhibitors of human lactate dehydrogenase A | P00338 | purified LDHA, NADH/diaphorase-resazurin fluorescence; stronger effect = lower value | activity change, % (values are at about 110 or 230 µM) | 480,000 compounds, 0.15% hits | AID 1347041; in the data active = activity change below about -30%; inconclusive = mostly about -25% to -30%;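 also: plate controls were DMSO wells for no effect and wells without enzyme for full effect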
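LDH5 2 nM; NADH 0.06 mM, pyruvate 0.2 mM; 200 mM Tris pH 7.4, EDTA, Tween-20; 5 min RT. Detection: diaphorase 0.133 mg/mL + resazurin 37 µM, fluorescence ex540/em590 at 0 and 20 min; normalized to enzyme-free and DMSO wells.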
RORg inh = ROR gamma (mouse) transcription inhibition; P51450; Drosophila S2 Gal4-RORgamma UAS-luciferase reporter, 20 h; Potency, µM (titrated, usually from 53.6 µM), for inactives: at the highest dose activity change, negative = inhibition, actives largely listed as inhibitors; 310,000 compounds, 5.4% hits; AID 2551; also: potency is read from the fitted curve at half-maximal effect; nearly all actives have a fitted effect of over 60% in size
Target sequence (P51450 whole entry, looked up, the tested form may be a part): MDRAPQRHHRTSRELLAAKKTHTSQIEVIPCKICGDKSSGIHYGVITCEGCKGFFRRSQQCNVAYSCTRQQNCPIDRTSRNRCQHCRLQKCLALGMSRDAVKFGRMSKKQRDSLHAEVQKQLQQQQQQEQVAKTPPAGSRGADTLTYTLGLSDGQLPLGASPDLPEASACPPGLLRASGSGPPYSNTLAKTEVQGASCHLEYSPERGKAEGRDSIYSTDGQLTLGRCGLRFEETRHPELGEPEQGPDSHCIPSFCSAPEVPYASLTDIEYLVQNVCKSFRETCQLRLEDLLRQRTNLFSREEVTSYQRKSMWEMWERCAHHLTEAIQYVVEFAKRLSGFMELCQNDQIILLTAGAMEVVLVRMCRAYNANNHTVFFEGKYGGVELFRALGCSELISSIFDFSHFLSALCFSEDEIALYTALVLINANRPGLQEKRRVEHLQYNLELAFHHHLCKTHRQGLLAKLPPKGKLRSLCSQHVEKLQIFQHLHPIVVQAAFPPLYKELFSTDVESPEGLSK
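Stable Schneider cell line, Gal4 DNA-binding domain fused to ROR gamma, UAS-luciferase. Cmpd 1 hr RT → CuSO4 700 uM final → 20 hr RT → luciferase reagent 10 min → luminescence.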
* hit, by the source's call. Rows were chosen to be rich in hits. Some 18% of all compounds tested hit in one or more screens of this group. Unless noted, calls follow the shape of the dose curve; as a rule, active = well fitted curve in the direction sought with a large enough effect; inconclusive = small, poorly fitted or top-dose-only effect, or another doubt; inactive = no such curve, though single readings can be large; an effect the other way counts as inactive or inconclusive. Unless noted, % is scaled to controls: 0 for no effect and ±100 for the full control effect.

CC(=O)c1c(C)oc2ccc(N(C(=O)c3ccncc3)S(=O)(=O)c3ccc(F)cc3C)cc12 was read as TDP1 cell noCPT 7.3µM*, TDP1 cell CPT 10µM* and LDHA inh 4.
Screening O=C(c1cc2ccccc2[nH]1)N1CCC(C(=O)N2CCCCCC2)CC1 returned LDHA inh 9.
For Cc1ccc(SC(=O)c2c(C)noc2-c2cc(C)on2)cc1 the results were TDP1 cell noCPT 9.2µM*, IL-1B inflam inh -65*, Gal4-VP16 FLuc inconclusive, TDP1 cell CPT 18µM*, LDHA inh 0 and RORg inh inconclusive.
`CCCCN1C(=O)C(=O)NC[C@H]1Cc1cccc2ccccc12` gave TDP1 cell noCPT -21%, IL-1B inflam inh 20, TDP1 cell CPT -20% and LDHA inh 7.
For COc1ccc(C=CC(=O)c2ccc(OC)c(OC)c2)cc1O the results were TDP1 cell noCPT 18µM*, IL-1B inflam inh -65*, TDP1 cell CPT 15µM* and LDHA inh 3.
Screening O=C(Nc1ccc(-c2nc3cc(NC(=O)c4ccc(Cl)cc4)ccc3o2)cc1)c1ccc(Cl)cc1 returned TDP1 cell noCPT 4.1µM*, TDP1 cell CPT 0% and LDHA inh 7.
`Cn1c(/C(C#N)=C/c2ccncc2)nc2ccccc21` gave TDP1 cell noCPT 21µM*, IL-1B inflam inh -52*, Gal4-VP16 FLuc -24%, TDP1 cell CPT inconclusive, LDHA inh -2 and RORg inh -15%.
COc1ccc(-c2cc(C(=O)NCC(=O)NC(C)C)c3ccccc3n2)cc1 was read as LDHA inh 2.
`Cn1c(SCC(=O)Nc2ccccc2C(F)(F)F)nc2c(c1=O)SCC2` gave TDP1 cell noCPT 10µM*, IL-1B inflam inh inactive, Gal4-VP16 FLuc -10%, TDP1 cell CPT 16µM*, LDHA inh -8 and RORg inh 12%.
`CCOC(=O)[C@H]1[C@H]2COc3ccc(Br)cc3[C@@H]2N2C(=O)N(c3ccccc3)C(=O)[C@@]12C` gave TDP1 cell noCPT -28%, IL-1B inflam inh 23, TDP1 cell CPT 18µM* and LDHA inh -2.
Screening O=C(NCc1ccc(C(F)(F)F)cc1)C1CCN(C(=O)/C=C/c2ccccc2)CC1 returned LDHA inh 10.
`Cc1ccc(C23CC4CC(CC(C(=O)Nc5ccc(Cl)c(Cl)c5)(C4)C2)C3)cc1` gave LDHA inh 8.
For Clc1ccccc1NN(Cc1ccncc1)c1ccccc1Cl the results were TDP1 cell noCPT inconclusive, IL-1B inflam inh inconclusive, TDP1 cell CPT inconclusive and LDHA inh 4.
Screening O=C(Nc1ccccc1)N(Cc1ccc(Cl)cc1)c1ccccn1 returned LDHA inh 12.
COc1ccc(CC(=O)Nc2ccc3nc(N4CCCCC4)cc(C)c3c2)cc1 was read as TDP1 cell noCPT inconclusive, TDP1 cell CPT 23µM* and LDHA inh -4.
`COCCN1C(=O)c2ccccc2NC1c1csc(-c2ccc(Cl)cc2)n1` (stereo unspecified) gave LDHA inh -11.

Screens deposited in PubChem BioAssay by National Center for Advancing Translational Sciences (NCATS).
